From PubChem BioAssay (NCATS)
Records with an inconclusive call do not appear. Activity calls are given as the source filed them. Unless noted, calls follow the shape of the dose curve; as a rule, active = well fitted curve in the direction sought with a large enough effect; inconclusive = small, poorly fitted or top-dose-only effect, or another doubt; inactive = no such curve, though single readings can be large; an effect the other way counts as inactive or inconclusive.

How the values were obtained:
[1] = qHTS to identify inhibitors of the type 1 interferon - major histocompatibility complex class I in skeletal muscle: primary screen against the NCATS Pharmaceutical Collection (AID 1347407);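 also: luminescence of HiBiT knocked into endogenous HLA-B as interferon-induced MHC class I level; % is scaled to controls: 0 for no effect and ±100 for the full control effect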
How it was run: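 Cells were seeded with 4 ng/ml IFN-beta, incubated 1 h, then dosed with compounds over eight 1:5 steps up to 46 uM final. After 24 h at 37 C, HiBiT lytic reagent was added and luminescence read after 10 min lysis in the dark.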

[2] = target: Protein phosphatase 1D (Homo sapiens) (UniProt O15297); test: RapidFire Mass Spectrometry qHTS Assay for Modulators of WT P53-Induced Phosphatase 1 (WIP1) (AID 1347424);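 also: amount of dephosphorylated VEPPL-S-QETFS peptide product formed by WIP1; series mostly up to about 63 µM; plate controls were DMSO wells for no effect and GSK830371 inhibitor control at 10 µM for full effect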
Sequence of Protein phosphatase 1D (Homo sapiens) (O15297 whole entry, looked up): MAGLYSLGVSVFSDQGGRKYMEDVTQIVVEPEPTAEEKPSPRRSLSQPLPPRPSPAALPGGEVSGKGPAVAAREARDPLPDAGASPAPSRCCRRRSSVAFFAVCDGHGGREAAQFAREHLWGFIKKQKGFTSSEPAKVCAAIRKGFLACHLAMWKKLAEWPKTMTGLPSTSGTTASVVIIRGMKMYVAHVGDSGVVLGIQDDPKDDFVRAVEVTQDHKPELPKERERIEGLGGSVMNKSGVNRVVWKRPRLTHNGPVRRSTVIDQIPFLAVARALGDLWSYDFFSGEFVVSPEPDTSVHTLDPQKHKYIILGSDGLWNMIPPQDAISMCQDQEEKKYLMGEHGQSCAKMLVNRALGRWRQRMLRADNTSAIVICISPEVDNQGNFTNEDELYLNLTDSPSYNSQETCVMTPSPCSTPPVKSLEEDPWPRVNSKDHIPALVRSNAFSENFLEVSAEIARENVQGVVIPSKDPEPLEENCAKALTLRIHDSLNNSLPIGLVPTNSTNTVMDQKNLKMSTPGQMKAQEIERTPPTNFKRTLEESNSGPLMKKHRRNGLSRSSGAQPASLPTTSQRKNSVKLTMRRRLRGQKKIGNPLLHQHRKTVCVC
How it was run: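 WIP1 (10 nM final) was preincubated 1 h at room temperature with compounds in Tris-HCl pH 7.5, 30 mM MgCl2, TCEP, EGTA, BSA; 2 uM VEPPL-pS-QETFS phosphopeptide was added for 5 min, quenched with formic acid, and dephosphorylated product quantified by RapidFire MS.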

[3] = target: Protein phosphatase 1D (Homo sapiens) (UniProt O15297); test: Rhodamine-PBP qHTS Assay for Modulators of WT P53-Induced Phosphatase 1 (WIP1) (AID 1347425); also: % of control where 0% means no effect
How it was run: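 WIP1 (5 nM final) was preincubated with compound for 1 hour at room temperature. It then dephosphorylated 10 uM VEPPL-pS-QETFS peptide in Tris-HCl pH 7.5 with 30 mM MgCl2. Released Pi was detected by 10 uM Rh-PBP fluorescence (ex 525/em 598 nm) read at 1-min intervals for 11 min, as delta f1 - f0.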

[4] = Primary qHTS for inhibitors of La Crosse Virus (LACV) - induced cell death in SH-SY5Y cells (AID 1508616);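 also: top concentration of the series differs between compounds; 0% = infected DMSO wells and 100% = uninfected DMSO wells; higher means more rescue of cells from virus-induced death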
How it was run: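 Readout was luminescence from ATPLite 1step added after a 6-day LACV infection (0.01 MOI) of SH-SY5Y cells that had received pin-transferred compound 24 hr after seeding.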

[5] = target: Calcium and integrin-binding protein 1 (Homo sapiens) (UniProt Q99828); test: Primary qHTS for Identification of Calcium Integrin Binding Protein 1 (CIB1) Competitor (AID 1508620);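 also: GST tagged CIB1 binding a fluorescein labelled alphaIIb integrin peptide tracer; top concentration of the series differs between compounds; % is scaled to controls: 0 for no effect and ±100 for the full control effect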
Sequence of Calcium and integrin-binding protein 1 (Homo sapiens) (Q99828 whole entry, looked up): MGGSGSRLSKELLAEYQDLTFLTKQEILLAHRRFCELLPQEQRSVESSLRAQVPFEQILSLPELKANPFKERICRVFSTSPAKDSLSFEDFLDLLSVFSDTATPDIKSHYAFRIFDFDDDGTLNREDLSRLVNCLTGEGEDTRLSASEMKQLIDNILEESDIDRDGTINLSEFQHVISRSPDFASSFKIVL
How it was run: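 Fluorescence polarization competition: CIB1-GST (1 uM final) preincubated with compound 15 min at room temperature, then FITC-labeled alphaIIb peptide (100 nM final) added for another 15 min. Polarization read at Ex 480/Em 540.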

[6] = Primary qHTS for small molecule stabilizers of the endoplasmic reticulum resident proteome: Secreted ER Calcium Modulated Protein (SERCaMP) assay (AID 1508630); also: % is scaled to controls: 0 for no effect and ±100 for the full control effect
How it was run: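 GLuc-SERCaMP-expressing SH-SY5Y cells, pretreated 16 h with compound, are challenged with thapsigargin to empty ER calcium stores; after 4 h, coelenterazine is added directly to the medium and luminescence is imaged.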

[7] = A High-Content qHTS Against Drug Library for the Identification of Small Molecules that Inhibit DYT1 Early Onset Primary Dystonia-Associated Cell Pathology (AID 1645839; calls by dose curve; also: series mostly up to about 46 µM)
How it was run: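 Readout: %pathology, the punctate EGFP-TorsinA distribution from imaging, as the primary channel and cell count as the toxicity counterscreen. HEK293 Flp-In cells expressing delE TorsinA were induced with tetracycline and treated with compound for 48 h.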

[8] = Counterscreen qHTS for small molecule stabilizers of the endoplasmic reticulum resident proteome: GLuc-NoTag assay (AID 1508627);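 also: SH-SY5Y cells given compound then 100 nM thapsigargin to empty ER calcium; series mostly up to about 76 µM; 0% = thapsigargin alone and -100% = DMSO vehicle control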
How it was run: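 SH-SY5Y cells stably expressing constitutively secreted GLuc (no SERCaMP tag) were pre-incubated 5 h, treated with compound for 19 h, then 100 nM thapsigargin for 4 h at 37C; medium GLuc read by coelenterazine luminescence.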

[9] = Confirmatory qHTS for small molecule stabilizers of the endoplasmic reticulum resident proteome: Secreted ER Calcium Modulated Protein (SERCaMP) assay (AID 1508628);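 also: SH-SY5Y cells given compound 16 h then thapsigargin 100 nM for 4 h; series mostly up to about 76 µM; % is scaled to controls: 0 for no effect and ±100 for the full control effect; nearly all actives have a fitted effect of over 40% in size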
How it was run: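 We seeded SH-SY5Y-GLuc-SERCaMP cells, added compounds (three concentrations in the primary run, eleven up to 76.6 uM in confirmation), incubated 16 h, depleted ER calcium with thapsigargin, and read luciferase 4 h later.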

[10] = Cell Viability qHTS for small molecule stabilizers of the endoplasmic reticulum resident proteome (AID 1508629); settings: cell viability counter-screen, 100 nM thapsigargin for final 4 h;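 also: human SH-SY5Y neuroblastoma cells carrying the GLuc-SERCaMP reporter; compound exposure about 46 h in total before the viability read; % is scaled to controls: 0 for no effect and ±100 for the full control effect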

O=C(Nc1ccccc1)OCC(CN1CCCCC1)OC(=O)Nc1ccccc1 (configuration not stated)
inactive: Potency [1] | Potency [2] | outcome [3] | outcome [4] | Potency [5]

COc1ccc(/C=N/NC(=O)c2ccncc2)cc1OC
inactive: Potency [1] | Potency [2] | outcome [3] | outcome [4] | Potency [5] | Potency [6]

CCCCc1cc2ccccc2c(OCCN(C)C)n1
inactive: Potency [1] | Potency [2] | outcome [3] | outcome [4] | Potency [5]

c1ccc(CC2=NCCN2)cc1
inactive: Potency [1] | Potency [2] | outcome [3] | outcome [4] | Potency [5] | Potency [6]

OC[C@H]1O[C@@H]2O[C@H]3[C@H](O)[C@@H](O)[C@@H](O[C@H]4[C@H](O)[C@@H](O)[C@@H](O[C@H]5[C@H](O)[C@@H](O)[C@@H](O[C@H]6[C@H](O)[C@@H](O)[C@@H](O[C@H]7[C@H](O)[C@@H](O)[C@@H](O[C@H]8[C@H](O)[C@@H](O)[C@@H](O[C@H]1[C@H](O)[C@H]2O)O[C@@H]8CO)O[C@@H]7CO)O[C@@H]6CO)O[C@@H]5CO)O[C@@H]4CO)O[C@@H]3CO
inactive: Potency [1] | Potency [2] | outcome [3] | outcome [4] | Potency [5] | Potency [6]

Cc1cccc(C)c1NC(=O)CN1CCCC1
inactive: Potency [1] | Potency [2] | outcome [3] | outcome [4] | Potency [5] | Potency [6] | Potency [7]

CCCCCCCCCCCCCCCCO
inactive: Potency [1] | Potency [2] | outcome [3] | outcome [4] | Potency [5] | Potency [6]

Cc1ncc(CO)c(C=O)c1O
inactive: Potency [1] | Potency [2] | outcome [3] | outcome [4] | Potency [5] | Potency [6]

CC[N+](C)(CC)CCOC(=O)C(O)(c1ccccc1)C1CCCCC1 (configuration not stated)
inactive: Potency [1] | Potency [2] | outcome [3] | outcome [4] | Potency [5] | Potency [6]

C[N+]1(CC2COC(c3ccccc3)(C3CCCCC3)O2)CCCCC1 (configuration not stated)
inactive: Potency [1] | Potency [2] | outcome [3] | outcome [4] | Potency [5] | Potency [6]

C[N+]1(C)CCC(=C(c2ccccc2)c2ccccc2)CC1
inactive: Potency [1] | Potency [2] | outcome [3] | outcome [4] | Potency [5] | Potency [6]

CN(C)CCOC(c1ccc(Cl)cc1)c1ccccn1 (configuration not stated)
inactive: Potency [1] | Potency [2] | outcome [3] | outcome [4] | Potency [5] | Potency [6]

Nc1nc(-c2ccccc2)c(Br)c(=O)[nH]1
inactive: Potency [1] | Potency [2] | outcome [3] | outcome [4] | Potency [5] | Potency [6]

C=CCN1CCc2nc(N)sc2CC1
inactive: Potency [1] | Potency [2] | outcome [3] | outcome [4] | Potency [5] | Potency [8] | Potency [9] | max response [10] -7.52% | Potency [6] | Potency [7]

COc1cc(C(=O)NCc2ccc(OCCN(C)C)cc2)cc(OC)c1OC
inactive: Potency [1] | Potency [2] | outcome [3] | outcome [4] | Potency [5] | Potency [6]

CCN1CCCC(OC(=O)C(c2ccccc2)c2ccccc2)C1 (configuration not stated)
inactive: Potency [1] | Potency [2] | outcome [3] | outcome [4] | Potency [5] | Potency [6] | Potency [7]

CC(C)[N+](C)(C)CC(O)COc1cccc2ccccc12 (configuration not stated)
inactive: Potency [1] | Potency [2] | outcome [3] | outcome [4] | Potency [5] | Potency [6] | Potency [7]

N=C(N)N1CCc2ccccc2C1
inactive: activity change, negative = inhibition [1] -4.74% [at 3.83 µM] | activity change, negative = inhibition [2] -1.79% [at 6.17 µM] | activity change, negative = inhibition [3] -1.93% [at 4.81 µM] | activity change [4] -3.22% [at 0.431 µM] | activity change, negative = inhibition [5] -1.23% [at 12.4 µM] | activity change, negative = inhibition [6] -7.52% [at 3.88 µM] | % pathology change, negative = correction [7] 0.596% [at 4.63 µM]

CCCCCCCCCCCCSCCOCCO
inactive: Potency [1] | Potency [2] | outcome [3] | outcome [4] | Potency [5] | Potency [6] | Potency [7]

CC(=O)NCCCCCC(=O)O
inactive: Potency [1] | Potency [2] | outcome [3] | outcome [4] | Potency [5] | Potency [6] | Potency [7]

CC(C)Cn1cnc2c1c(=O)n(C)c(=O)n2C
inactive: Potency [1] | Potency [2] | outcome [3] | outcome [4] | Potency [5] | Potency [6] | Potency [7]

COC(=O)C(c1ccccc1Cl)N1CCc2sccc2C1 (configuration not stated)
inactive: Potency [1] | Potency [2] | outcome [3] | outcome [4] | Potency [5] | Potency [6] | Potency [7]

Cc1cc(NS(=O)(=O)c2ccc(N)cc2)nc(C)n1
inactive: Potency [1] | Potency [2] | outcome [3] | outcome [4] | Potency [5] | Potency [6] | Potency [7]

CC(=C(CCOC(=O)C(C)C)SSC(CCOC(=O)C(C)C)=C(C)N(C=O)Cc1cnc(C)nc1N)N(C=O)Cc1cnc(C)nc1N
inactive: Potency [1] | Potency [2] | outcome [3] | outcome [4] | Potency [5] | Potency [6] | Potency [7]

O=C(O)CCC(=O)Nc1ccc(S(=O)(=O)Nc2nccs2)cc1
inactive: Potency [1] | Potency [2] | outcome [3] | outcome [4] | Potency [5] | Potency [6] | Potency [7]

CCCCC(CC)CN1CN(CC(CC)CCCC)CC(C)(N)C1 (configuration not stated)
inactive: Potency [1] | Potency [2] | outcome [3] | outcome [4] | Potency [5] | Potency [6] | Potency [7]

CC(C)Cc1ccc(CC(=O)O)cc1
inactive: Potency [1] | Potency [2] | outcome [3] | outcome [4] | Potency [5] | Potency [6] | Potency [7]
